Most compounds without a hit are left out; they make up all but 7.9% or so of the library.
Lassa entry inh: inhibitors of Lassa virus binding or cell entry; actives 1.2% (n = 300,000); Potency, µM (titrated, usually from 37.9 µM), hits mostly inhibitors; Lassa virus pseudotype entry inhibition, cell reporter; AID 540256; calls by dose curve; tested in HEK293 cells; also: nearly all actives have a fitted effect of over 50% in size
HCMV inh: human cytomegalovirus inhibition; HFF cells, HCMV-luciferase reporter, 72 h; stronger effect = lower value; activity change, negative = inhibition, % at 57.5 µM; actives 4.5% (n = 410,000); in the data active = activity change below about -60%; inconclusive = no clear call, values can overlap the other calls; inactive = above about -39%
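Two compound doses tested in HFFs infected with HCMV-luciferase, MOI 1 PFU/cell, 72 h at 37C. Lysate luminescence read with OneGlo; data normalized against buffer-only and 10uM Salinomycin inhibitor controls.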
FMDV inh: antivirals against foot and mouth disease virus; FMDV antiviral cell-based qHTS; Potency, µM (doses to about 57.9 µM), most hits filed as inhibitors; actives 1.2% (n = 410,000); AID 1159524; calls by dose curve; tested in HEK293T cells; also: read-out not given here; nearly all actives have a fitted effect of over 45% in size
MARV entry inh: inhibitors of Marburg virus binding or cell entry; Marburg virus pseudotyped entry inhibition, cell reporter; Potency, µM (top dose mostly 37.8 µM), hits mostly inhibitors; actives 1.8% (n = 300,000); AID 540276; calls by dose curve; tested in HEK293 cells
HCV inhibitor: inhibitors of hepatitis C virus infection. actives 3.4% (n = 340,000). AID 651820. Potency, µM (highest dose often 41.8 µM), actives largely listed as inhibitors. Huh7.5.1 HCVcc-Cre infection, luciferase reporter, 44 h; active = well fitted inhibition curve with a large enough effect; inconclusive = small, poorly fitted or top-dose-only effect, or another doubt; inactive = no such curve, though single readings can be large or run the other way
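Whole-lifecycle infectious HCVcc-Cre system; cells 1,000/well, compound then virus (~0.5 moi) added 4 h after plating, 44 h culture. Luciferase read 15 sec following 15 min substrate incubation, room temp.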
Each line names hits and unclear results; the compound was inactive in the other large screens; ! = a repeat was not active.

COc1ccc(C(c2nnnn2Cc2ccccc2)N2CCC(n3c(=O)[nH]c4ccccc43)CC2)cc1 (centres undefined)	HCMV inh -65 (no result: Lassa entry inh, MARV entry inh, HCV inhibitor)
COc1cccc(/C(O)=C2\C(=O)C(=O)N(CCN(C)C)[C@@H]2c2ccc(Br)cc2)c1	none (no result: Lassa entry inh, HCMV inh, FMDV inh, HCV inhibitor)
COc1ccccc1CNC(=O)C1CCCN(c2nnc(C)c3c(C)n(-c4ccccc4)nc23)C1 (centres undefined)	none (no result: MARV entry inh, HCV inhibitor)
COCc1c(C(=O)NC2CCOC(C)(C)C2)cnn1-c1nccc(-c2cccs2)n1 (centres undefined)	none (no result: Lassa entry inh, HCMV inh, MARV entry inh, HCV inhibitor)
COc1ccc(OC)c(C(=O)CN2C(=O)N(c3cc(C)cc(C)c3)S(=O)(=O)c3ccccc32)c1	none (no result: MARV entry inh, HCV inhibitor)
CNC(=O)Nc1ccc(C(=O)N/N=C\C23CC[C@@H](O)CC2(O)CC[C@@H]2[C@@H]3CCC3(C)C(C4=CC(=O)OC4)CCC23O)cc1 (some centres undefined)	none (no result: Lassa entry inh, MARV entry inh)
OCCNCCc1c[nH]c2ccc(OCc3ccccc3)cc12	HCMV inh -60 (no result: Lassa entry inh)
C/C(=N\NC(=O)Cc1ccccc1)c1ccc(Cl)s1	none (no result: Lassa entry inh, MARV entry inh)
COC(=O)c1cn([C@@H]2C[C@@H](C(=O)Nc3cccc(SC)c3)N(C3CCCC3)C2)nn1	none (no result: Lassa entry inh, HCMV inh, MARV entry inh, HCV inhibitor)
CCOc1ccc(C(=O)N2CC(=O)Nc3ccc(C)cc3C2c2ccc(F)cc2)cc1OCC (centres undefined)	Lassa entry inh inconclusive, MARV entry inh inconclusive (no result: HCV inhibitor)
CN(CC(=O)Nc1cccc(F)c1)CC(=O)Nc1cc(S(=O)(=O)N2CCOCC2)ccc1Cl	FMDV inh inconclusive, HCV inhibitor 11µM (no result: Lassa entry inh, MARV entry inh)
COc1ccc(-n2nc3c(N4CCCC(C(=O)NCc5ccccc5C)C4)nnc(C)c3c2C)cc1 (centres undefined)	Lassa entry inh 6.3µM, HCMV inh -99 (no result: MARV entry inh, HCV inhibitor)
COc1cccc(CNC(=O)c2oc3c(c2C)-c2nn(Cc4cccc(Cl)c4)cc2CC3)c1	HCMV inh -92 (no result: MARV entry inh, HCV inhibitor)
Cc1nnc(N2CCC(C(=O)NCc3cccc(Cl)c3)CC2)c2nn(-c3ccccc3)c(C)c12	Lassa entry inh inconclusive, HCMV inh -103 (no result: MARV entry inh, HCV inhibitor)
CN(C)S(=O)(=O)c1cc(C(=O)NCc2ccccc2)c(Cl)cc1Cl	HCV inhibitor 13µM
CCN(CC(=O)Nc1cc(S(=O)(=O)N2CCCCC2)ccc1Cl)Cc1ccccc1	Lassa entry inh inconclusive, MARV entry inh inconclusive, HCV inhibitor inconclusive
Cc1cccc(N2CCN(S(=O)(=O)c3ccc4c(c3)NC(=O)C(C)S4)CC2)c1C (centres undefined)	HCMV inh -79, HCV inhibitor 0.32µM (no result: Lassa entry inh, MARV entry inh)
COc1ccc(-n2nc3c(N4CCC(C(=O)NCCc5ccccc5C)CC4)nnc(C)c3c2C)cc1	MARV entry inh inconclusive, HCV inhibitor inconclusive (no result: HCMV inh)
COc1ccc(CCNC(=O)CNC(=O)Cn2ccc3ccccc3c2=O)cc1OC	none
COc1cccc(CN(C)Cc2cc(=O)oc3c(C)c(C)ccc23)c1	HCMV inh inconclusive, HCV inhibitor inconclusive (no result: Lassa entry inh, MARV entry inh)
COc1ccc(-n2nc3c(N4CCC(C(=O)NCC(C)c5ccccc5)CC4)nnc(C)c3c2C)cc1 (centres undefined)	HCMV inh inconclusive, HCV inhibitor 11µM (no result: Lassa entry inh, MARV entry inh)
COc1cccc(NC(=O)c2oc3ccccc3c2NC(=O)c2cc3ccccc3o2)c1	MARV entry inh inconclusive (no result: HCV inhibitor)
Cc1ccc(-n2nc3c(N4CCC(C(=O)NCc5ccc(C)o5)CC4)nnc(C)c3c2C)cc1	HCMV inh -67, HCV inhibitor inconclusive (no result: Lassa entry inh, MARV entry inh)
CN(Cc1cccs1)C(=O)c1ccc(S(=O)(=O)N2CCCCC2)cc1	none (no result: Lassa entry inh, MARV entry inh)
CCc1ccc(Nc2ccc3nonc3c2[N+](=O)[O-])cc1	none
CN(C(=O)c1ccccc1Cl)c1ccccc1C(=O)NCc1ccccc1	none
Cc1cccc(C)c1-n1nnnc1C(c1cccc2ccccc12)N1CCC(n2c(=O)[nH]c3ccccc32)CC1 (centres undefined)	none (no result: Lassa entry inh, MARV entry inh, HCV inhibitor)
COc1ccccc1C(=O)Nc1c(C(=O)N(CCN(C)C)Cc2ccco2)oc2ccccc12	HCMV inh -82!, FMDV inh inconclusive, HCV inhibitor inconclusive (no result: MARV entry inh)
CC(=O)c1cccc(NC(=O)c2oc3c(c2C)-c2nn(Cc4ccc(Cl)cc4)cc2CC3)c1	none (no result: MARV entry inh, HCV inhibitor)
Cc1ccccc1CN(C)Cc1cc(=O)oc2c(C)c(C)ccc12	Lassa entry inh 2.8µM, FMDV inh inconclusive, MARV entry inh 4µM, HCV inhibitor inconclusive
COc1ccc(CNC(=O)CC2C[C@H](C(=O)N3CCOCC3)[C@@]3(CCC4CCCC4)c4[nH]c5ccccc5c4CCN3C2=O)cc1OC (some centres undefined)	HCV inhibitor 7.9µM (no result: Lassa entry inh, MARV entry inh)
CCC(CC)C(=O)Oc1c(Sc2ccccc2[N+](=O)[O-])c(C)nn1C(C)(C)C	FMDV inh inconclusive
CC(=O)c1ccc(NC(=O)c2noc3c2CSc2ccccc2-3)cc1	none (no result: HCV inhibitor)

Source: PubChem (National Center for Advancing Translational Sciences (NCATS))
